We go through 52 molecules from PubChem BioAssay AID504861 (Broad Institute, 2011).

The whole screen tested about 1,200 compounds, of which about 290 (24%) were called active. Inconclusive results (about 3%) are left out. These entries were drawn from the full list. Entries with a potency or affinity are not part of this list. Unmarked numbers belong to inactive results.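 The calls were made as follows: active = compounds lowering cell viability signal with fitted half-maximal concentration at most ten times their highest tested concentration; inconclusive = flat fit with 30 to 70% signal loss, or poor fit; inactive = the rest.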

The nature of the assay: HEK293T cell viability reduction, dose response, cytotoxicity control for LMP1 NF-kB inhibitor project, CellTiter-Glo luminescence, cherry-picks (AID 504861). The note with it: CellTiter-Glo ATP luminescence, 48 h; series mostly up to 26 µM; activity change, negative = cytotoxicity: at the top concentration.
As to `O=C(CN1C(=O)c2ccccc2S1(=O)=O)c1ccccc1`, the “activity change, negative = cytotoxicity” value was 16.5%.

As for `COc1cc(C2NC(=O)NC(C)=C2C(=O)OC2CCCC(C)C2)cc(Br)c1O` (configuration not stated), the “activity change, negative = cytotoxicity” value was 1.98%.

For the molecule `O=C(c1ccco1)N1CCN(S(=O)(=O)/C=C/c2ccccc2)CC1`, the “activity change, negative = cytotoxicity” value was -2.25%.

`CCCN(CCC)S(=O)(=O)c1ccc(C(=O)Nc2nnc(-c3cc(OC)cc(OC)c3)o2)cc1`: the “activity change, negative = cytotoxicity” value was 2.24%.

On to `S=C(N/N=C/c1ccc2ncccc2c1)Nc1cccnc1`, for which the “activity change, negative = cytotoxicity” value was 0.537%.

Take `COc1cc(/C=N/NC(=S)Nc2cccc(C(=O)O)c2)ccc1O`: the “activity change, negative = cytotoxicity” value was 13.6%.

With `COc1ccc(CNC(=O)N2[C@H]3CC[C@@H]2C=C(c2ccc(F)cc2OCc2ccccc2)C3)cc1OC`, the “activity change, negative = cytotoxicity” value is 8.66%.

Take `CCOc1cccc(CNc2nnnn2C)c1`: the “activity change, negative = cytotoxicity” value was -0.593%.

For the molecule `Cn1c(=O)[nH]c(=O)c2c1nc(CN1CCOCC1)n2CCCc1ccccc1`, the “activity change, negative = cytotoxicity” value was 2.77%.

With `O=C(c1ccc(C#CC2(O)CCCCC2)cc1)N1CCN(C(c2ccccc2)c2ccccc2)CC1`, the “activity change, negative = cytotoxicity” value is 3.71%.

With `CN(CC(=O)Nc1cccnc1)S(=O)(=O)c1ccc(Br)cc1`, the “activity change, negative = cytotoxicity” value is 21.2%.

For `CC1CCN(c2ccc(-c3ccc(NC(=O)C(F)(F)F)cc3)nn2)CC1`, the “activity change, negative = cytotoxicity” value was 7.11%.

With `Cc1ccc(-c2cc(N)n3nc(-c4ccc(C)cc4)cc3n2)cc1`, the “activity change, negative = cytotoxicity” value was 10.3%.

`COc1ccc(S(=O)(=O)NC(CC(=O)NCc2ccco2)C(C)C)cc1` (configuration not stated): the “activity change, negative = cytotoxicity” value is 7.05%.

On to `CC(=O)Nc1ccc(S(=O)(=O)N2CCCC2)cc1`, for which the “activity change, negative = cytotoxicity” value was 10%.

Turning to `CC(=O)Nc1nc(C)c(-c2csc(Nc3cccc([N+](=O)[O-])c3)n2)s1`, the “activity change, negative = cytotoxicity” value is -0.558%.

For the molecule `Nc1ccn([C@@H]2O[C@H](CO)[C@@H](O)C2O)c(=O)n1` (some centres not stated), the “activity change, negative = cytotoxicity” value was 1.52%.

On to `CCOC(=O)N1CCN(C(=O)C2CCC(=O)N(Cc3ccccc3OC)C2)CC1` (configuration not stated), for which the “activity change, negative = cytotoxicity” value is 4.09%.

Take `Cc1csc(NC(=O)c2ccc(N3CCCC3=O)cc2)n1`: the “activity change, negative = cytotoxicity” value is -6.07%.

`COc1ccc(/C=C2\SC(=O)N(CCCC(=O)Nc3ccc(C(=O)O)cc3)C2=O)cc1`: the “activity change, negative = cytotoxicity” value is 1.35%.

For `O=C1/C(=C/c2ccncc2)SC(=S)N1Cc1ccccc1`, the “activity change, negative = cytotoxicity” value is 3.49%.

Regarding `COc1ccccc1NC(=O)CC(c1ccc(OC(C)C)cc1)c1ccccc1OC` (configuration not stated), the “activity change, negative = cytotoxicity” value was 3.18%.

`Brc1ccc(-c2csc(N3CCCCCC3)n2)cc1`: the “activity change, negative = cytotoxicity” value was 14.6%.

`CC(C)(O)C#Cc1ccc([C@@H]2C[C@H]3CN(c4ccccc4)C(=O)[C@]34CCCN24)s1`: the “activity change, negative = cytotoxicity” value was -8.23%.

Turning to `CN(C1CCCCC1)S(=O)(=O)c1ccc(C(=O)N2CCN(c3nc4ccccc4s3)CC2)cc1`, the “activity change, negative = cytotoxicity” value was 3.38%.

Turning to `Cc1cccc(NC(=S)N=Nc2c(O)n(C)c3ccc(S(=O)(=O)N4CCOCC4)cc23)c1`, the “activity change, negative = cytotoxicity” value was 8.1%.

`CC(CCc1ccco1)N(C)S(=O)(=O)c1csc(C(N)=O)c1` (configuration not stated): the “activity change, negative = cytotoxicity” value was 3.06%.

Consider `CCC(=O)NC(c1ccc(C)cc1)c1cc(Cl)c2cccnc2c1O` (configuration not stated), for which the “activity change, negative = cytotoxicity” value is 4.72%.

With `O=C(Nc1ccncc1)OCc1ccccc1`, the “activity change, negative = cytotoxicity” value was -5.71%.

Consider `CS(=O)(=O)N(CC(=O)Nc1ccc(F)cc1F)C1CCCCC1`, for which the “activity change, negative = cytotoxicity” value was 7.69%.

Regarding `COc1ccc(-c2cc3nc4n(c(=O)c3s2)CCC4)cc1`, the “activity change, negative = cytotoxicity” value is -0.959%.

Take `O=C(N/N=C(/CC(=O)c1cccs1)C(F)(F)F)c1ccc(O)cc1`: the “activity change, negative = cytotoxicity” value is 13.8%.

On to `CC(C)(C)c1ccc(C(=O)N2CCC(=O)N(C(CO)Cc3ccccc3)CC2)cc1` (configuration not stated), for which the “activity change, negative = cytotoxicity” value was 1.74%.

As to `COc1ccc(-n2c(C)c(C(C)=O)c3cc(OC(C)=O)ccc32)cc1`, the “activity change, negative = cytotoxicity” value was -3.31%.

As to `O=c1nc(N/N=C/C=C/c2ccccc2)cn[nH]1`, the “activity change, negative = cytotoxicity” value was 13.1%.

Regarding `COc1ccc2cc3c(N)nn(C(=O)c4cccc([N+](=O)[O-])c4)c3nc2c1`, the “activity change, negative = cytotoxicity” value was 8.36%.

For `CCCc1cc(=O)[nH]c(SCC(=O)NC2CCCCC2)n1`, the “activity change, negative = cytotoxicity” value is 0.135%.

Take `O=Cc1cc(OCc2ccccc2)ccc1[B-](F)(F)F`: the “activity change, negative = cytotoxicity” value was 17.3%.

As to `C[C@@H]1CN([C@@H](C)CO)S(=O)(=O)c2ccc(/C=C/c3ccccc3)cc2O[C@@H]1CN(C)Cc1ccc(C(=O)O)cc1`, the “activity change, negative = cytotoxicity” value is -12.6%.

For the molecule `c1csc(CNc2ncnc3ccc(-c4ccoc4)cc23)c1`, the “activity change, negative = cytotoxicity” value was -9.02%.

Consider `CC(=O)OCC(=O)[C@@]1(O)CC[C@H]2[C@@H]3CCC4=CC(=O)CC[C@]4(C)[C@H]3[C@@H](O)C[C@@]21C`, for which the “activity change, negative = cytotoxicity” value is 1.32%.

Regarding `O=C(NCCc1ccccc1)c1ccccc1Cl`, the “activity change, negative = cytotoxicity” value is 5.61%.

On to `COc1ccccc1-c1nnc(Sc2nc([N+](=O)[O-])nn2C)o1`, for which the “activity change, negative = cytotoxicity” value is -10.5%.

For the molecule `Cc1ccc(NC(=O)/C=N/OCC(=O)NCc2ccccc2Cl)cc1`, the “activity change, negative = cytotoxicity” value is 4.14%.

Consider `CSc1ccccc1C(=O)N1CCC2(CC1)CC(=O)c1ccccc1O2`, for which the “activity change, negative = cytotoxicity” value is -2.08%.

For the molecule `CSc1nc(N)nc(SCC(=O)C23CC4CC(CC(C4)C2)C3)c1C#N`, the “activity change, negative = cytotoxicity” value is -8.4%.

Turning to `COc1cc2c(=O)n(CC3CCCO3)c(=O)n(CC(=O)Nc3cccc(Cl)c3)c2cc1OC` (configuration not stated), the “activity change, negative = cytotoxicity” value is 4.18%.

As to `O=[N+]([O-])c1ccc(/C=N/Nc2cc(Cl)nc(-c3ccccc3)n2)cc1`, the “activity change, negative = cytotoxicity” value was 3.89%.

As for `Cc1nn(C(C)(C)C)c(C)c1/C=N/OC(=O)Nc1ccc(Cl)c(Cl)c1`, the “activity change, negative = cytotoxicity” value is 7.48%.

On to `COc1ccc(-c2csc3ncnc(NCCN4CCOCC4)c23)cc1`, for which the “activity change, negative = cytotoxicity” value was 7.69%.

With `CCOc1ccc(-c2cc(C(=O)N/N=C/c3ccc(O)cc3)c3ccccc3n2)cc1`, the “activity change, negative = cytotoxicity” value was -1.88%.

`COc1ccc2cc(-c3cc(C(=O)OCC(=O)NC4CCS(=O)(=O)C4)c4ccccc4n3)ccc2c1` (configuration not stated): the “activity change, negative = cytotoxicity” value was -0.211%.
